Assay results: PubChem BioAssay AID651582 (Sanford-Burnham Center for Chemical Genomics, 2012)
The whole screen tested about 230,000 compounds, of which about 1,500 (0.65%) were called active.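 Rule for the calls: active = pattern-corrected inhibition of lipid staining of at least 50% with the nuclear-stain viability signal not falling by more than 50%; inactive = the rest, inconclusive results apart.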 Only a selection was taken, and actives are over-represented in it overall.

Assay: inhibitors of triacylglycerol accumulation, primary screen, cell-based, uHTS, fluorescence, H9c2 (AID 651582);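 for inhibition: 0% = DMSO wells and 100% = triacsin C control wells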
Conditions: H9c2 cells, Nile Red lipid (TAG) fluorescence, at 12.5 µM, cells loaded with 200 µM oleic acid; DAPI nuclei signal change (viability), lower = more cytotoxic: measured here: DAPI nuclei count viability; inhibition: stronger effect = higher value

Question: For `Cc1cc(NC(=O)CSc2nc3c(cc2C#N)CCCCC3)no1`, which DAPI nuclei signal change (viability), lower = more cytotoxic is on record?
Answer: 24%

Question: And the inhibition?
Answer: 6.4% (inactive)

Question: With `COc1ccc(NC(=O)C2Cc3c(-c4ccc5c(c4)OCO5)ccnc3O2)cn1` (stereo unspecified) as the compound, how does the DAPI nuclei signal change (viability), lower = more cytotoxic read?
Answer: -129%

Question: What about the inhibition of the same compound?
Answer: 146% (inactive)

Question: For `COc1ccc(/C=C2\CCc3ccccc3C2=O)c(OC)c1OC`, which DAPI nuclei signal change (viability), lower = more cytotoxic is on record?
Answer: -2.46%

Question: And the inhibition?
Answer: -5.18% (inactive)

Question: What does the source list for `NC(=O)c1ncn([C@@H]2O[C@H](CNCc3cnc(N4CCOCC4)s3)[C@@H](O)[C@H]2O)n1`?
Answer: DAPI nuclei signal change (viability), lower = more cytotoxic: -1.13%; inhibition: 2.87% (inactive)

Question: What does the source list for `Cn1cncc1C#Cc1c(-c2ccsc2)sc2ccccc12`?
Answer: DAPI nuclei signal change (viability), lower = more cytotoxic: 7.19%; inhibition: -0.161% (inactive)

Question: Which DAPI nuclei signal change (viability), lower = more cytotoxic does the source give for `CC(C)(c1ccccc1)c1ccc(OCCN)cc1` here?
Answer: 10.8%

Question: What about the inhibition of the same compound?
Answer: 22% (inactive)

Question: For `COc1cccc(CNc2nc3cc(-c4csc5ccccc45)sc3c(=O)n2C)c1`, which DAPI nuclei signal change (viability), lower = more cytotoxic is on record?
Answer: 4.67%

Question: What about the inhibition of the same compound?
Answer: 6.4% (inactive)

Question: What does the source list for `C=CCn1c(CSc2nc3ccccc3s2)nnc1SCC(=O)NCc1ccco1`?
Answer: DAPI nuclei signal change (viability), lower = more cytotoxic: -7.04%; inhibition: -5.24% (inactive)

Question: For `COc1ccc(S(=O)(=O)N(C)C)cc1NC(=O)COC(=O)c1n[nH]c2ccccc12`, which DAPI nuclei signal change (viability), lower = more cytotoxic is on record?
Answer: -4.57%

Question: And the inhibition?
Answer: 4.68% (inactive)

Question: What does the source list for `CN(CC(=O)Nc1c(Cl)cccc1Cl)C(=O)CC1OC(=O)c2ccccc21` (stereo unspecified)?
Answer: DAPI nuclei signal change (viability), lower = more cytotoxic: -7%; inhibition: 2.91% (inactive)

Question: With `Cc1cccc(N2CCN(c3ccc(NC(=O)/C=C\C(=O)O)cc3)CC2)c1` as the compound, how does the DAPI nuclei signal change (viability), lower = more cytotoxic read?
Answer: 1.52%

Question: And the inhibition?
Answer: 7.15% (inactive)

Question: For `COc1ccc(C(CNC(=O)c2cccc(S(=O)(=O)Nc3ccc(Br)cc3)c2)N(C)C)cc1` (stereo unspecified), which DAPI nuclei signal change (viability), lower = more cytotoxic is on record?
Answer: 7.9%

Question: And the inhibition?
Answer: -15.7% (inactive)

Question: For `COc1ccc(-c2ccc(CN3C(CC(C)C)C(=O)N(Cc4cn(CC5CCCCC5)nn4)CCS3(=O)=O)cc2)cn1` (stereo unspecified), which DAPI nuclei signal change (viability), lower = more cytotoxic is on record?
Answer: -15.9%

Question: And the inhibition?
Answer: 31% (inactive)

Question: For `CCC1CCCCN1C(=S)NC(=O)c1ccco1` (stereo unspecified), which DAPI nuclei signal change (viability), lower = more cytotoxic is on record?
Answer: -3.85%

Question: What about the inhibition of the same compound?
Answer: -2.4% (inactive)

Question: With `O=C(O)c1ccc([N+](=O)[O-])cc1Sc1ccsc1` as the compound, how does the DAPI nuclei signal change (viability), lower = more cytotoxic read?
Answer: -1.85%

Question: And the inhibition?
Answer: -10.5% (inactive)

Question: What does the source list for `COc1ccc2c(c1)O/C(=C\c1ccccc1O)C2=O`?
Answer: DAPI nuclei signal change (viability), lower = more cytotoxic: 4.81%; inhibition: -5.85% (inactive)

Question: Which results are given for `C=CCC[C@H](Cc1ccc(F)cc1)C(=O)OC[C@@H](Cc1c[nH]c2ccccc12)NC(=O)[C@H](CC=C)CC(=O)N[C@H](CO)Cc1ccccc1`?
Answer: DAPI nuclei signal change (viability), lower = more cytotoxic: 1.3%; inhibition: 20.3% (inactive)

Question: Which DAPI nuclei signal change (viability), lower = more cytotoxic does the source give for `COc1ccc(OCCNC(=O)c2cc(C3CC3)nc3c2cnn3C(C)C)cc1` here?
Answer: -4.88%

Question: What about the inhibition of the same compound?
Answer: -39.8% (inactive)

Question: Which DAPI nuclei signal change (viability), lower = more cytotoxic does the source give for `C=C1CCC(N(O)c2cc(C)on2)C(=C)CCC2C1CC2(C)C` (stereo unspecified) here?
Answer: 2.7%

Question: And the inhibition?
Answer: -2.19% (inactive)

Question: Which DAPI nuclei signal change (viability), lower = more cytotoxic does the source give for `CC(=O)c1cccc(-c2ccc(CN3C(CC(C)C)C(=O)N(Cc4cn(CC5CCCCC5)nn4)CCS3(=O)=O)cc2)c1` (stereo unspecified) here?
Answer: -20.7%

Question: What about the inhibition of the same compound?
Answer: 52.2% (active)

Question: Which results are given for `CCn1c2ccccc2c2cc(NC(=O)CNC)ccc21`?
Answer: DAPI nuclei signal change (viability), lower = more cytotoxic: -1.08%; inhibition: 10.2% (inactive)

Question: Which results are given for `CC(C)C[C@H](CO)Nc1nc(N(C)c2cccc(Cl)c2)c2ncn(C(C)C)c2n1`?
Answer: DAPI nuclei signal change (viability), lower = more cytotoxic: -1.92%; inhibition: -3.43% (inactive)

Question: Which DAPI nuclei signal change (viability), lower = more cytotoxic does the source give for `COc1ccc(CCNC(=O)CCCCn2c(=O)[nH]c3ccccc3c2=O)cc1OC` here?
Answer: -8.64%

Question: What about the inhibition of the same compound?
Answer: 21.8% (inactive)

Question: Which DAPI nuclei signal change (viability), lower = more cytotoxic does the source give for `O=C(Nc1ccccc1)Oc1cccc2cccnc12` here?
Answer: -22.4%

Question: And the inhibition?
Answer: 63.4% (active)

Question: Which results are given for `O=C(CCN1CCN(C/C=C/c2ccccc2)CC1)Nc1cccc(F)c1`?
Answer: DAPI nuclei signal change (viability), lower = more cytotoxic: 11.8%; inhibition: 13.2% (inactive)

Question: Which DAPI nuclei signal change (viability), lower = more cytotoxic does the source give for `Cc1cccc(C(=O)Nc2nnc(S(=O)(=O)N3CCCCCC3)s2)c1` here?
Answer: -4.18%

Question: What about the inhibition of the same compound?
Answer: 6.02% (inactive)

Question: With `CCN(CC)C(=O)CN(c1cccc([N+](=O)[O-])c1)S(=O)(=O)c1ccccc1` as the compound, how does the DAPI nuclei signal change (viability), lower = more cytotoxic read?
Answer: -11.2%

Question: What about the inhibition of the same compound?
Answer: 5.09% (inactive)

Question: With `Oc1cccc2cc(-c3ccncc3)cnc12` as the compound, how does the DAPI nuclei signal change (viability), lower = more cytotoxic read?
Answer: -33.8%

Question: What about the inhibition of the same compound?
Answer: 56.3% (active)

Question: Which DAPI nuclei signal change (viability), lower = more cytotoxic does the source give for `CCCCCC(=O)Nc1ccc2oc(-c3ccncc3)nc2c1` here?
Answer: -5.68%

Question: And the inhibition?
Answer: 4.08% (inactive)

Question: With `O=C1Nc2ccc(Br)cc2/C1=N/N=C/C1=C(N2CCOCC2)C(=C\c2ccccc2)/CC1` as the compound, how does the DAPI nuclei signal change (viability), lower = more cytotoxic read?
Answer: -30.7%

Question: What about the inhibition of the same compound?
Answer: 142% (active)

Question: With `COc1ccc(CC(=O)Nc2ccc(-c3nnc(-c4ccc(C)cc4)o3)cc2)cc1` as the compound, how does the DAPI nuclei signal change (viability), lower = more cytotoxic read?
Answer: 2.81%

Question: And the inhibition?
Answer: 59.2% (active)

Question: Which DAPI nuclei signal change (viability), lower = more cytotoxic does the source give for `C=CCC[C@H](Cc1ccc(F)cc1)C(=O)OC[C@H](C)NC(=O)[C@H](CC=C)CC(=O)N(CCO)Cc1ccccc1` here?
Answer: -5.64%

Question: And the inhibition?
Answer: 27.4% (inactive)

Question: For `CN(C)C(=O)c1cccc(-c2cnc3c(NC=O)cc(-c4ccc(C(=O)N5CCOCC5)cc4)cn23)c1`, which DAPI nuclei signal change (viability), lower = more cytotoxic is on record?
Answer: -40.1%

Question: And the inhibition?
Answer: 52.5% (active)

Question: What does the source list for `CN1CCN(c2ccc(NC(=O)COc3ccc(Cl)cc3Cl)cc2)CC1`?
Answer: DAPI nuclei signal change (viability), lower = more cytotoxic: 3.32%; inhibition: -1.69% (inactive)

Question: Which DAPI nuclei signal change (viability), lower = more cytotoxic does the source give for `COc1ccc(C(=O)Nc2nc(-c3ccc(OC)cc3)c(-c3ccc([N+](=O)[O-])cc3)s2)cc1` here?
Answer: -4.41%

Question: And the inhibition?
Answer: 61.8% (active)

Question: Which DAPI nuclei signal change (viability), lower = more cytotoxic does the source give for `Cc1ccccc1-c1cc(C(=O)NCc2cccs2)n(CC2CC(c3cccnc3)=NO2)n1` (stereo unspecified) here?
Answer: -34.7%

Question: And the inhibition?
Answer: -1.76% (inactive)

Question: Which DAPI nuclei signal change (viability), lower = more cytotoxic does the source give for `C=CCNC(=S)N/N=C/c1ccc(OCc2ccccc2)cc1` here?
Answer: 1.44%

Question: And the inhibition?
Answer: 9.8% (inactive)

Question: With `O=C(COC(=O)c1ccccn1)NNC(=O)c1ccc(Br)cc1` as the compound, how does the DAPI nuclei signal change (viability), lower = more cytotoxic read?
Answer: 1.16%

Question: What about the inhibition of the same compound?
Answer: 11.9% (inactive)
